Among the data in ChEMBL document CHEMBL1961873, “Compounds: GSK PKIS; Assays: Nanosyn kinase panel” (2012) are inhibition values, retold here.

The target in assay [1] is Mitogen-activated protein kinase 3 (Homo sapiens) (UniProt P27361). Particulars: at 1 µM.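 Further: values are mean percent inhibition of MAPK3.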
Assay [2] addresses SRSF protein kinase 3 (Homo sapiens) (UniProt Q9UPE1). Particulars: at 0.1 µM.
The target is the same in assay [3]. Particulars: at 1 µM.
For assay [4], the target named is Mitogen-activated protein kinase 14 (Homo sapiens) (UniProt Q16539). The settings on record: at 0.1 µM.
Assay [5] shares this target. The settings on record: at 1 µM.
Assay [6] concerns the target Mitogen-activated protein kinase 11 (Homo sapiens) (UniProt Q15759). Particulars: at 0.1 µM.
The target is the same in assay [7]. Particulars: at 1 µM.
Assay [8] concerns the target T1, Mitogen-activated protein kinase 13 (Homo sapiens) (UniProt O15264).
T1 sequence (whole entry): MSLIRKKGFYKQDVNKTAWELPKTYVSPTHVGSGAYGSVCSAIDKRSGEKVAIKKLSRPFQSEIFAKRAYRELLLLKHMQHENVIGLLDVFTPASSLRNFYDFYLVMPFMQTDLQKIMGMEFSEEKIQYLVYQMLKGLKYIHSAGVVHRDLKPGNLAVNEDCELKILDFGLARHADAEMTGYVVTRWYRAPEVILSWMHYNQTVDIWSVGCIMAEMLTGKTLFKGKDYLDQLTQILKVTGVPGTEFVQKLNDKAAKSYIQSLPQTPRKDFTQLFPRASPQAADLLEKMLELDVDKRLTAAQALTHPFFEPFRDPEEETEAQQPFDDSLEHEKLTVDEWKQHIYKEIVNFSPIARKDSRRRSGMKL
The settings on record: at 0.1 µM.

For assay [9], the target named is T1, Mitogen-activated protein kinase 13 (Homo sapiens). Particulars: at 1 µM.
Assay [10] concerns the target T2, Mitogen-activated protein kinase 12 (Homo sapiens) (UniProt P53778).
T2 sequence (whole entry): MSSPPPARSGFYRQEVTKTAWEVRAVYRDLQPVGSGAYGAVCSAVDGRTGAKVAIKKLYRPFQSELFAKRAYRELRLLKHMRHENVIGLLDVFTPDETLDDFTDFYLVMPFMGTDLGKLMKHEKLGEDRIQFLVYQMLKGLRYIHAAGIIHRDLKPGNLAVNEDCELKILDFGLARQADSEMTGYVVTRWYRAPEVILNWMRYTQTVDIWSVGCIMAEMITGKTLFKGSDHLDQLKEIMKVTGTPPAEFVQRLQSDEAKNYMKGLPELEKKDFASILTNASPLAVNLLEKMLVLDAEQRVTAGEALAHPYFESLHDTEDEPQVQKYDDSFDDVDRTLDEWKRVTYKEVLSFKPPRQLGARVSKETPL
Particulars: at 0.1 µM.

Assay [11] has as its target T2, Mitogen-activated protein kinase 12 (Homo sapiens). The settings on record: at 1 µM.
For assay [12], the target named is SRSF protein kinase 1 (Homo sapiens) (UniProt Q96SB4). Particulars: at 0.1 µM.
Assay [13] has the same target. The settings on record: at 1 µM.
Assay [14] deals with Phosphatidylinositol 4,5-bisphosphate 3-kinase catalytic subunit alpha isoform (Homo sapiens) (UniProt P42336). Particulars: at 0.1 µM.
The target is the same in assay [15]. Particulars: at 1 µM.
Assay [16] concerns the target T3, Phosphatidylinositol 4,5-bisphosphate 3-kinase catalytic subunit delta isoform (Homo sapiens) (UniProt O00329).
T3 sequence (whole entry): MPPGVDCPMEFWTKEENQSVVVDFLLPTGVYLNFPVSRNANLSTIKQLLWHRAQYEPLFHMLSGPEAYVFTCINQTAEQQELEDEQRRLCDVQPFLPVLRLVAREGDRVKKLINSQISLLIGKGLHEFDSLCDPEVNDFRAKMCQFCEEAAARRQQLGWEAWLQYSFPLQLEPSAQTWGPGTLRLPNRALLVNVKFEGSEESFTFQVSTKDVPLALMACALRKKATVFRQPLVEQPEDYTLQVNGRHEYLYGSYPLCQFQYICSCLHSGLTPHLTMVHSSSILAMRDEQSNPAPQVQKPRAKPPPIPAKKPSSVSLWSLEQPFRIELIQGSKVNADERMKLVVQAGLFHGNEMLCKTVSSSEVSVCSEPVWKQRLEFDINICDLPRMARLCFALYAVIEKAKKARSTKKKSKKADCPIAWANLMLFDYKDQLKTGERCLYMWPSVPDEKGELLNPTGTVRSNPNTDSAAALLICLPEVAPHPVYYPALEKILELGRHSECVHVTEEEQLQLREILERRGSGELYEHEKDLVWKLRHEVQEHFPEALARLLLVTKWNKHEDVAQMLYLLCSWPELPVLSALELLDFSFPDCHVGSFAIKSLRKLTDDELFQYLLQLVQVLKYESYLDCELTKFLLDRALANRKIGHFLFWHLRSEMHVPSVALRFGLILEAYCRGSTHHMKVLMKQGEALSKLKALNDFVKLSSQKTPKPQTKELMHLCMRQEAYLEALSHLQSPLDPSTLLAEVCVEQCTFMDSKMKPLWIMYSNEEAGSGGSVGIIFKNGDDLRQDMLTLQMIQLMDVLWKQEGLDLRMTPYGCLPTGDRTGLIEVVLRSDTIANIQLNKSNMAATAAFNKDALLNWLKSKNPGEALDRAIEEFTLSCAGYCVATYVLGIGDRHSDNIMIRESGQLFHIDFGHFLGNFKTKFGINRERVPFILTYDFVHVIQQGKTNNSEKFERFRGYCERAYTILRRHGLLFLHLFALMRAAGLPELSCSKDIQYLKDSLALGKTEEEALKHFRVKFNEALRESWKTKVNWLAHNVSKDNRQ
Particulars: at 0.1 µM.

Assay [17] concerns the target T3, Phosphatidylinositol 4,5-bisphosphate 3-kinase catalytic subunit delta isoform (Homo sapiens). Particulars: at 1 µM.
Assay [18] addresses Phosphatidylinositol 4-kinase beta (Homo sapiens) (UniProt Q9UBF8). The settings on record: at 1 µM.
Assay [19] addresses Sphingosine kinase 1 (Homo sapiens) (UniProt Q9NYA1). Particulars: at 0.1 µM.
In assay [20] the target is Phosphatidylinositol 4-kinase beta (Homo sapiens) (UniProt Q9UBF8). The settings on record: at 0.1 µM.
Sequence of Phosphatidylinositol 4-kinase beta (Homo sapiens) (Q9UBF8 2-816 limits assumed): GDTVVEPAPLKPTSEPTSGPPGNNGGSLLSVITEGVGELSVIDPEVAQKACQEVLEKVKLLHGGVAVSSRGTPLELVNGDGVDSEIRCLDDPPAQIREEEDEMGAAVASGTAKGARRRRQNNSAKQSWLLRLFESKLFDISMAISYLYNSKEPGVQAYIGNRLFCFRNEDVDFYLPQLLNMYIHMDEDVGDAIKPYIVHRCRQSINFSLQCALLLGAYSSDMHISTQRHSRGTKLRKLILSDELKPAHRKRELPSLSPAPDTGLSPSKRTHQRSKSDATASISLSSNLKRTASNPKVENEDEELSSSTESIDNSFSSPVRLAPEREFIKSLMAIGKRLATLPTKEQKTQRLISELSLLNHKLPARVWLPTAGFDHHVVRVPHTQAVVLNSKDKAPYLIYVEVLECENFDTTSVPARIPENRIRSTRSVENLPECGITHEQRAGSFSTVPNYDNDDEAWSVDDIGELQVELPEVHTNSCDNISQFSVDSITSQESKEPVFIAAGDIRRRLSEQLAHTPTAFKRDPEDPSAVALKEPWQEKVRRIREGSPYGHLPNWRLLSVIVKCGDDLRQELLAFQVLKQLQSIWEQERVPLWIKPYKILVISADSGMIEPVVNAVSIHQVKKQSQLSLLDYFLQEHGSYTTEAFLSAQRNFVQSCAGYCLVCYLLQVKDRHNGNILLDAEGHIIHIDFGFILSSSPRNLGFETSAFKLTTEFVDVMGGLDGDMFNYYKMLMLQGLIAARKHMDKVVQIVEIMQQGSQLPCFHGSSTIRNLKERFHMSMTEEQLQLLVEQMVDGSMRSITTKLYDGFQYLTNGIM

Sequence of Phosphatidylinositol 4,5-bisphosphate 3-kinase catalytic subunit alpha isoform (Homo sapiens) (P42336 whole entry, canonical isoform): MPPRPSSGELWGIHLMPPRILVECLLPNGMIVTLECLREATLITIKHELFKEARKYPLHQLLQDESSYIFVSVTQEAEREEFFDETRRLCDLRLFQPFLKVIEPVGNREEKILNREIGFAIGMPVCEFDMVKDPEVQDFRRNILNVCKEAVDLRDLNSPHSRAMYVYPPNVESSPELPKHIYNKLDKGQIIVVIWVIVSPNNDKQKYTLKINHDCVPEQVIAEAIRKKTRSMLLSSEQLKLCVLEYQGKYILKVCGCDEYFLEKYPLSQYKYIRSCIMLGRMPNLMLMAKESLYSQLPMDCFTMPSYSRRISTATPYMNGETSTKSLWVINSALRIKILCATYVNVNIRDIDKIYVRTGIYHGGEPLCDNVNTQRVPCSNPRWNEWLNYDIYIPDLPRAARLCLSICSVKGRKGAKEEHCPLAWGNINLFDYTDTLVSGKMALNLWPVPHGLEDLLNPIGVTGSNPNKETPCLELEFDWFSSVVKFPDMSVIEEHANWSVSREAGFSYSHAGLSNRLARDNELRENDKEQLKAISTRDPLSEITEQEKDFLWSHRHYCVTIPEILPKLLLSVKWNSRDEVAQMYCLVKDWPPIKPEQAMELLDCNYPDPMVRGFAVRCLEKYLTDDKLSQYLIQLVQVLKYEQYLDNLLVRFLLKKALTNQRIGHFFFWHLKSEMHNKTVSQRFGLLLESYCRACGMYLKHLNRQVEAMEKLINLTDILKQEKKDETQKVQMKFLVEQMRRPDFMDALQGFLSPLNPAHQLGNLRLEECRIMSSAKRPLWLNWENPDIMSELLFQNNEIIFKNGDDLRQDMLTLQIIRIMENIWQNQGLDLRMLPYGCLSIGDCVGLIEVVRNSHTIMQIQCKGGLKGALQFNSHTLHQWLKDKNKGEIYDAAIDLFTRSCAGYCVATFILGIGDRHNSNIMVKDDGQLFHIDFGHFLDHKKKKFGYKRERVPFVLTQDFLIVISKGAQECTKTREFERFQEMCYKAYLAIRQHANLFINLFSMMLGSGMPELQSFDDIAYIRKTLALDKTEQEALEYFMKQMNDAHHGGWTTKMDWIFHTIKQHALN
Sequence of Mitogen-activated protein kinase 11 (Homo sapiens) (Q15759 whole entry): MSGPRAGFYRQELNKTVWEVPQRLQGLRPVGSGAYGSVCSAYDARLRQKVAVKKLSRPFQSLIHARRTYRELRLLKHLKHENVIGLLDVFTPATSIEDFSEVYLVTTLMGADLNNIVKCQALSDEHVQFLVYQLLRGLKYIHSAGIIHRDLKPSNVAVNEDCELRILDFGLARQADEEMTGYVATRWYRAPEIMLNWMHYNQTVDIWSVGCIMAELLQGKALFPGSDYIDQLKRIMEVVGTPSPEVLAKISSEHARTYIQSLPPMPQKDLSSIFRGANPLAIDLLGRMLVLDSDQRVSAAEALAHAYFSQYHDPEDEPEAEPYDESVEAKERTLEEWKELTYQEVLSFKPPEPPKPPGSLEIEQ
Sequence of Mitogen-activated protein kinase 3 (Homo sapiens) (P27361 whole entry): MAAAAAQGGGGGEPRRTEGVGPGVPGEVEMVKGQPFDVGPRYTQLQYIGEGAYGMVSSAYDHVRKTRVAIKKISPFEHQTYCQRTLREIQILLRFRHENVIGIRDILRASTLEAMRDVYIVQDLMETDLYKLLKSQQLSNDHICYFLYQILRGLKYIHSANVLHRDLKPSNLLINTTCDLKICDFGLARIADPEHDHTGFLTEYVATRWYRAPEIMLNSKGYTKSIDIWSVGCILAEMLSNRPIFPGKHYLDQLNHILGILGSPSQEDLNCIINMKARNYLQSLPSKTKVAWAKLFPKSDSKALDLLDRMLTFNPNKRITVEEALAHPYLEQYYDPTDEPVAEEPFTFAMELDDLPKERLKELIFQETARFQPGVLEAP
Sequence of Sphingosine kinase 1 (Homo sapiens) (Q9NYA1 whole entry): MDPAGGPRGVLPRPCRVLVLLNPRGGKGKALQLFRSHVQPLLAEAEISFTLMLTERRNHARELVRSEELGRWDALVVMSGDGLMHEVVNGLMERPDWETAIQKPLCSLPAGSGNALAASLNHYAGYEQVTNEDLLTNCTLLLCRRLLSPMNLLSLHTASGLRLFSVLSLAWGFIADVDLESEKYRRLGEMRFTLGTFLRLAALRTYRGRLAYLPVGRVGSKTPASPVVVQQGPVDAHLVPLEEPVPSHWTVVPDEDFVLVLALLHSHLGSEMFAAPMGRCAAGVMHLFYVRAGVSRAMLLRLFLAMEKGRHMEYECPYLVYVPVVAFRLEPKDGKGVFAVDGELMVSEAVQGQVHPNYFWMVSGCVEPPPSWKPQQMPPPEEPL
Sequence of SRSF protein kinase 1 (Homo sapiens) (Q96SB4 whole entry): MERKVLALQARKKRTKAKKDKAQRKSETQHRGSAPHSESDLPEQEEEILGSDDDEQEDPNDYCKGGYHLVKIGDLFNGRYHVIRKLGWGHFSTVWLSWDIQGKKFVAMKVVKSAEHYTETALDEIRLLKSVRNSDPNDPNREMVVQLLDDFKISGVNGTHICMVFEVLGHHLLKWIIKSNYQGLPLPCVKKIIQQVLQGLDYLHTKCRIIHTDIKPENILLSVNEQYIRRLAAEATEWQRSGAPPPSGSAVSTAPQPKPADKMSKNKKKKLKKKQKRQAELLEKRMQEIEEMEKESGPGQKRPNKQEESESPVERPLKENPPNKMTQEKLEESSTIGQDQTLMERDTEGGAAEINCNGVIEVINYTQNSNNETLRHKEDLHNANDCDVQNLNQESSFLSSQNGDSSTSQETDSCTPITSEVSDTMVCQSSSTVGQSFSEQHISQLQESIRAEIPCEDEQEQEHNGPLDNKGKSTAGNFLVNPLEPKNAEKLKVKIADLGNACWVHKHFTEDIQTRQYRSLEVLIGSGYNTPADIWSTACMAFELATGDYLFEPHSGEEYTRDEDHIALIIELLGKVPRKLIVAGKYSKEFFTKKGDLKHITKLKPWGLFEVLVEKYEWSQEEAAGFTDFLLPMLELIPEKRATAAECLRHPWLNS
Sequence of Mitogen-activated protein kinase 14 (Homo sapiens) (Q16539 whole entry): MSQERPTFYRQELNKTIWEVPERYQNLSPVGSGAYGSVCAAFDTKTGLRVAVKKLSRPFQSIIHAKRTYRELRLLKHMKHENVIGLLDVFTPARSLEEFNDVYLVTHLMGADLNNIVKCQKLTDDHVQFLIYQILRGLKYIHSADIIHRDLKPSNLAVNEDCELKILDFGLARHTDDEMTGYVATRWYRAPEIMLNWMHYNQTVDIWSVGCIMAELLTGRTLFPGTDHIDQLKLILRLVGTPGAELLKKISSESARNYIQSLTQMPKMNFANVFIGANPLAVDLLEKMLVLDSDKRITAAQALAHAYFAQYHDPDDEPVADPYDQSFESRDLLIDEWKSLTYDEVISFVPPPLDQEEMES
Sequence of SRSF protein kinase 3 (Homo sapiens) (Q9UPE1 whole entry): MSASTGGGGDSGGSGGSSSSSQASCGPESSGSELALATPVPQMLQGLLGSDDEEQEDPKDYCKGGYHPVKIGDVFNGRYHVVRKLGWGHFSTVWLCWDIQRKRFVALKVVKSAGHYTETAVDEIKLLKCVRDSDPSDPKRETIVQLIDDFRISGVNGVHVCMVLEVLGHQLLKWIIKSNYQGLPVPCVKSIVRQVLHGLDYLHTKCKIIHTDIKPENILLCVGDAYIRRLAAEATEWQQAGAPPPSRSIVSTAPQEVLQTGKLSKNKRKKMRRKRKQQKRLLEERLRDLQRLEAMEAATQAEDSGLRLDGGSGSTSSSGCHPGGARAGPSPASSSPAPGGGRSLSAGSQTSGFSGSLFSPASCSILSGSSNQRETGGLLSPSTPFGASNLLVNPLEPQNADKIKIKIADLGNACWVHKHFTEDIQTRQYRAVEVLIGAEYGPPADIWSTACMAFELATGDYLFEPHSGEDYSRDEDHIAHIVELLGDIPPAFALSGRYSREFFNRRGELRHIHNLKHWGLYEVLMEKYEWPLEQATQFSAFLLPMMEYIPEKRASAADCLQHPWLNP

Consider `O=C1Nc2ccccc2/C1=C/Nc1ccc(-n2cncn2)cc1`, for which the inhibition (in general, the change of the read-out against control, counted positive when it falls) in assay [1] is 6.36%; in [2] it was -3.04%; in assay [3], -0.36%; in assay [4] it was 2.12%; in assay [5] it was 6.86%; in assay [6], 5.3%. The inhibition was 8.05% in assay [7]; 2.33% in assay [8]; 5.56% in assay [9]; 2.03% in assay [10]; 3.66% in [11]; -1.28% in [12]. The inhibition in [13] is 1.26%; in assay [14] it was 3.26%; in [15], 3.95%; in [16], 1.81%; in [17], 2.88%; in [18], -9.88%. For the same molecule, the inhibition in assay [19] worked out at 1.74%.

Take `CCc1cccc(CC)c1/C=C/c1cncc(C(=O)NC)c1`: the inhibition is 1.29% in [1]; 1.81% in [2]; 0.49% in [3]; 3.92% in [4]; 8.94% in assay [5]; 4.41% in assay [6]. Moreover, the inhibition is 4.99% in assay [7]; -0.46% in assay [8]; 4.25% in assay [9]; -2.91% in assay [10]; 1.19% in [11]; -1.77% in [12]. The inhibition in assay [13] was -2.98%; in [14], 1.54%; in [15] it was 1.36%; in assay [16], 4.84%; in assay [17], 3.62%; in assay [20], -2.02%. Moreover, the inhibition in assay [18] was -0.43%; in assay [19] it was 0.93%.

Consider `NC(=O)Cc1ccccc1Oc1nccc(-c2c(-c3ccc(F)cc3)ncn2C2CCNCC2)n1`, for which the inhibition in assay [1] is 2.24%; in assay [2] it was -0.6%; in assay [3], 0.09%; in assay [12], -2.64%; in assay [13], -4.17%; in assay [14], 1.29%. For the same molecule, the inhibition in assay [15] was 3.49%; in assay [16] it was 2.67%; in [17] it was 2.58%; in [20], -0.45%; in [18], 3.25%; in assay [19], -2.17%.

For `C/C(Nc1ccc(S(N)(=O)=O)cc1)=C1/C(=O)Nc2ccccc21`, the inhibition in assay [1] was 0.88%; in assay [2] it was -1.51%; in assay [3], -1.15%; in assay [4] it was 2.61%; in [5] it was 3.43%; in [6], 1.67%. The inhibition in [7] is 7.87%; in assay [8], -0.85%; in [9], -1.14%; in assay [10], -1.08%; in assay [11] it was -1.66%; in [12] it was 2.04%. Besides, the inhibition was 1.41% in assay [13]; 0.42% in assay [14]; 1.42% in assay [15]; 2.42% in assay [16]; 3.52% in assay [17]; -1.12% in [20]. Besides, the figures for the inhibition in assay [18] and in assay [19] were -0.13% and -1.38%, respectively.

Regarding `C[C@@H](Oc1cc(-n2cnc3ccc(OCC4CCN(C)CC4)cc32)sc1C(N)=O)c1ccccc1Cl`, the inhibition in assay [1] stood at 7.74%; in assay [2], 0.89%; in assay [3], 0.11%; in [4], 5.8%; in [5], 6.58%; in assay [6], 3.71%. Also, the inhibition in [7] is 5.93%; in assay [8], 5.74%; in assay [9], 6.23%; in [10] it was 3.48%; in assay [11], 6.25%; in assay [12], -2.59%. Further, the inhibition in assay [13] is -1.67%; in assay [14] it was 8.19%; in assay [15], 27.3%; in assay [16] it was 15.6%; in assay [17], 74.6%; in [20], -6.34%. Further, in assay [19], the inhibition is 1.45%.

Consider `Fc1ccc(-c2ncn(C3CCNCC3)c2-c2ccnc(Oc3ccc4c(c3)OCO4)n2)cc1`, for which the inhibition in assay [1] was 10.1%; in assay [2], 1.72%; in [3], 6.43%; in assay [12], -1.04%; in [13], 0.51%; in assay [14], 4.23%. In addition, the inhibition in assay [15] worked out at 4.92%; in assay [16], 0.82%; in assay [17], 3.24%; in assay [20], 2.26%; in assay [18] it was 4.42%; in [19], 1.03%.

With `CNC(=O)c1cncc(/C=C/c2c(C)cccc2C)c1`, the inhibition in [1] is 3.65%; in [2] it was -0.82%; in assay [3], 2.87%; in [4], 1.86%; in assay [5] it was 7.55%; in assay [6], 0.94%. The inhibition is 2.24% in assay [7]; -0.85% in assay [8]; -0.13% in [9]; -0.99% in assay [10]; -0.37% in assay [11]; 0.32% in [12]. In addition, the inhibition was 0.21% in assay [13]; -1.85% in assay [14]; -3.99% in [15]; -1.64% in [16]; -1.98% in assay [17]; 3.95% in assay [20]. Besides, the figures for the inhibition in assay [18] and in assay [19] were 0.59% and 0.03%, respectively.
